Screening results as filed in PubChem BioAssay.
Pf growth 96h: Primary qHTS for delayed death inhibitors of the malarial parasite plastid, 96 hour incubation | P. falciparum luciferase reporter growth, 96 h | 320,000 compounds, 6.9% hits | AID 504834, 2011 | Potency, µM (top dose mostly 28.7 µM), hits mostly inhibitors
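Erythrocytes infected with luciferase-expressing P. falciparum were dispensed at 2% hematocrit and 0.05% parasitemia (final), then incubated with compounds 96 hours at 37 C in 5% CO2. Luminescence after detection reagent addition reported growth.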
Shiga inhibitor: A qHTS for Small Molecule Inhibitors of Shiga Toxin | 290,000 compounds, 9.2% hits | inhibition, % at 38.7 µM | Vero cells, Shiga toxin protein synthesis inhibition reporter; in the data active means inhibition mostly above about 28%, no sharp cut-off; inactive means mostly below about 43%
NS1 inh: qHTS Assay for Inhibitors of Influenza NS1 Protein Function | 270,000 compounds, 0.4% hits | Potency, µM (doses to about 46.1 µM); calls by dose curve; further: actives are rising curves; nearly all actives have a fitted effect of over 50% in size
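OD600 was taken as the measure of yeast growth restored by compound in an NS1-expressing S. cerevisiae strain. Cells had been washed out of glucose medium and diluted 1:100 into galactose -URA medium, pH 6.0.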
Pf growth 48h: Primary qHTS for delayed death inhibitors of the malarial parasite plastid, 48 hour incubation; P. falciparum luciferase growth in erythrocytes, 48 h; Potency, µM (series often up to 28.7 µM), most hits filed as inhibitors; 310,000 compounds, 5.9% hits
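Luminescence readout; reporter = integrated firefly luciferase in P. falciparum. RBC culture at 2% hematocrit, 0.1% parasitemia final, 37 C/5% CO2; decreased signal taken as growth inhibition.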
CHX counter: Cycloheximide Counterscreen for Small Molecule Inhibitors of Shiga Toxin | cell reporter, cycloheximide protein synthesis inhibition counterscreen | max response, % | 300,000 compounds, 12% hits | AID 2314, 2010; in the data active means max response mostly above about 13%, no sharp cut-off; inactive means mostly below about 14%; further: read at 38.3 µM for the half of the compounds with a filed dose
FBPA Giardia inh: qHTS Assay for Inhibitors of Fructose-1,6-bisphosphate Aldolase from Giardia Lamblia; purified Giardia FBPA; A8B2U2; AID 2451, 2010; 290,000 compounds, 0.71% hits; Potency, µM (doses to about 59.6 µM), actives largely listed as inhibitors; further: nearly all actives have a fitted effect of over 55% in size
Target sequence (A8B2U2 whole entry, looked up): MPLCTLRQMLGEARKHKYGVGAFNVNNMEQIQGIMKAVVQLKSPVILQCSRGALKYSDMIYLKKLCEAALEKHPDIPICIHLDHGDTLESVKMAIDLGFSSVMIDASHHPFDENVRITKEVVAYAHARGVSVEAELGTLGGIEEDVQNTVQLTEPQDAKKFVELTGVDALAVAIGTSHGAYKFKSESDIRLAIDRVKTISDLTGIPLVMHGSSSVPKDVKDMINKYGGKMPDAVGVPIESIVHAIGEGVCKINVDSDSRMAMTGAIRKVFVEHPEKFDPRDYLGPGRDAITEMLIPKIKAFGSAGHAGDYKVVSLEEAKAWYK
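Giardia FBPA (40 nM reagent) was preincubated 10 min at RT with compound (up to 57.5 uM final), then substrate plus GAPDH/TPI/NAD/arsenate coupling system with diaphorase/resazurin was added; resorufin fluorescence (525/598 nm) was read after 20 min.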
Hits are given with their value; i = inactive; ? = inconclusive; nt = no result shown; [ ] = remark or other dose. Compounds with a hit are over-represented: about 21% of the library has one in this group of screens. Unless noted, the call rests on the fitted dose curve; in most records, active means well fitted curve in the direction sought with a large enough effect; inconclusive means small, poorly fitted or top-dose-only effect, or another doubt; inactive means no such curve, though single readings can be large; an effect the other way counts as inactive or inconclusive.

SMILES	Pf growth 96h	Shiga inhibitor	NS1 inh	Pf growth 48h	CHX counter	FBPA Giardia inh
CC(=O)Oc1ccc2c(=O)c(-c3nc4ccccc4s3)coc2c1	i	95	nt	i	60	i
Cn1ccsc1=NC(=O)c1ccccc1OC(F)F	?	i	i	i	i	nt
O=C1CCCC(=O)N1c1ccc(F)cc1	i	i	i	i	i	i
CC1CCN(CCCNc2cc(NCCO)c([N+](=O)[O-])c3nonc23)CC1	i	i	i	i[0.00184 µM]	i	i
O=C(Nc1ccncc1)c1cc(-c2cccc(Br)c2)nc2ccccc12	0.83µM	nt	nt	0.93µM	nt	nt
Cc1ccc(CN2CCC(NC(=O)c3ccccc3)CC2)cc1	i	i	i	i	i	i
Cc1ccc(C(=O)NNC(=O)c2ccncc2)cc1S(=O)(=O)N1CCOCC1	i	nt	nt	?	nt	nt
C=C(C)[C@H]1CC=C(C)C(=O)C1	i	nt	nt	i	nt	i
O=C(c1ccccc1Cc1ccccc1)N1CCN(S(=O)(=O)c2ccccc2[N+](=O)[O-])CC1	13.1µM	nt	nt	?	nt	nt
O=C(Nc1ccc(O)cc1)c1cc2ccccc2c(=O)s1	i	113	i	i	56	i
COc1cccc(N2CCN(C(=O)C3CCC(=O)N(C4CCCCCC4)C3)CC2)c1 (stereo not given)	?	i	i	8.3µM	i	i
Cc1ccc(C(C)C)c(OCC(O)CN(C)Cc2ccccc2)c1 (stereo not given)	2.1µM	i	i	nt	i	i
COc1cccc(N2CC(C(=O)Nc3ccc(F)cc3)CC2=O)c1 (stereo not given)	i	i	i	i	i	nt
COc1ccc(NC(=O)c2cc(-c3cccnc3)nc3ccc(C)cc23)cc1OC	?	i	i	?	i	nt
Brc1ccc(OCc2ccccc2)c(CNCC2CCCO2)c1 (stereo not given)	i	i	i	i	i	i
CN1CCN(C2=C(Cl)C(=O)N(c3cccc(Cl)c3)C2=O)CC1	?	i	i	i	i	i
COc1cccc(-c2cc(C(=O)Nc3cccnc3)c3ccccc3n2)c1	?	i	i	3.7µM	i	i
Cn1nnnc1SCc1nc2ccccc2s1	i	94.1	i	i	38.0	i
C=CCn1c(=N)n(CC(=O)OC)c2ccccc21	11.7µM	i	i	i	i	i
Cc1ccc(C)c(S(=O)(=O)N2CCN(C(C)C(=O)Nc3ccccc3-c3ccccc3)CC2)c1 (stereo not given)	4.15µM	i	i	9.28µM	i	i
CCN(CC(=O)NC(C)(C)C)C(=O)CN1c2cccc3cccc(c23)S1(=O)=O	i	i	i	i	i	i
CC(C)OCCCN1C(=O)c2[nH]nc(-c3ccccc3O)c2C1c1cccc(Cl)c1 (stereo not given)	i	i	nt	4.1µM	i	i
COc1ccccc1CCn1c(=O)c(-c2cc(F)cc(F)c2)nc2cncnc21	nt	nt	nt	nt	nt	i
C=C(C(C)=O)C(O)c1cccc(OC)c1 (stereo not given)	nt	nt	nt	nt	nt	i
CC(C)CN(C(=O)c1cc(=O)[nH]c2ccccc12)c1c(N)n(Cc2ccccc2)c(=O)[nH]c1=O	i	nt	nt	i	nt	nt
SMILES	Pf growth 96h	Shiga inhibitor	NS1 inh	Pf growth 48h	CHX counter	FBPA Giardia inh
CCn1cc(C(=O)N2CCCC(CO)(Cc3ccccc3C)C2)cn1 (stereo not given)	i	i	i	i	i	i
CCCn1nnc(NC(=O)c2ccco2)n1	i	i	i	i	i	i
COc1ccc(/C(C)=N\Nc2nc(-c3ccccc3)cc(=O)[nH]2)cc1	0.59µM	i	i	0.93µM	i	i
O=C(Oc1ccc(OC(=O)N2CCOCC2)cc1)c1ccccc1	i	i	i	i	12	i
COc1cc(OC)cc(OCC(O)Cn2cnc3cc(C)c(C)cc32)c1 (stereo not given)	10µM	i	i	nt	i	i
COc1ccc(CCN2C(=O)c3[nH]nc(-c4ccccc4O)c3C2c2ccccc2)cc1OC (stereo not given)	8.3µM	i	i	9.3µM	i	i
Cc1ccc(CSc2nnc(-c3cccc(S(=O)(=O)N4CCOCC4)c3)n2C2CCCC2)cc1	8.3µM	i	i	9.3µM	i	i
CC(C)c1cccc(O)c(=O)c1	3.3µM	i	i	2.9µM	i	?
COCCNC(=O)CN(Cc1ccccc1)C(=O)CCC(=O)Nc1nccs1	i	i	i	i	i	i
Cc1ccccc1OCCC(=O)OCC(=O)NC1CCS(=O)(=O)C1 (stereo not given)	i	nt	nt	i	nt	nt
Nc1ccc2c(c1)COC2=O	?	83	nt	i	34	i
O=C(Cn1cnc2ccccc2c1=O)N1CCOCC1	i	i	i	i	i	i
CC(C)NC(=O)C1CCN(C2CCN(Cc3cn[nH]c3-c3ccccc3)CC2)CC1	i	i	nt	i	i	i
CC(=O)N1CCN(c2nc(C)nc3sc4c(c23)CCC(C)C4)CC1 (stereo not given)	?	i	i	?	i	i
Cc1ccc(C)c(Cn2ncc3ccccc32)c1	i	i	i	i	i	i
Cn1c(Sc2ccc(-c3cccnc3)n2C)ccc1-c1cccnc1	nt	nt	i	nt	nt	nt
Cc1ccccc1N1C(=O)C(Cl)=C(N2CCN(c3ccccc3)CC2)C1=O	3.7µM	i	i	i	i	i
CCCOP(=O)(c1ccc(N(C)C)cc1)C(O)c1ccccc1OC (stereo not given)	i	i	i	i	i	i
O=C(O)c1ccc(-c2ccc(OS(=O)(=O)c3ccccc3F)cc2)cc1	i	65	i	i	19	i
CCc1nc2ccc(C(=O)O)cc2nc1CC	i	91	i	i	91	?
CC(NC(=O)Cc1ccccc1F)c1ccc(F)cc1 (stereo not given)	i	i	nt	i	i	i
COc1ccccc1NC(=O)C12CC3CC(C1)CC(c1ccc(C)cc1)(C3)C2	i	i	i	0.66µM	i	i
O=C(CSc1ccccn1)NC1CCCC1	?	i	nt	i	i	i
CCC1CCCCN1CCNS(=O)(=O)c1ccc2c(c1)oc(=O)n2C (stereo not given)	i	i	i	i	i	i
COc1cc(NC(=O)CSc2nc(=O)n(CCN3CCOCC3)c3c2CCCC3)cc(OC)c1	i	nt	nt	?	nt	nt
Oc1ccc(-c2nc3ccccn3c2NCc2ccc3c(c2)OCO3)cc1	?	i	i	i	24.5	i
CCSc1nnc(-c2cnn(-c3ccccc3)c2-n2cccc2)n1C	nt	i	i	10µM	i	i
CC(=O)c1cccc(NC(=O)c2ccccc2-c2ccccc2C(=O)O)c1	?	i	i	i	i	?
CN(C)CCNC(=O)c1cc2c(s1)-c1ccccc1OC2	?	47	i	nt	40	i
